# High-throughput results as filed in PubChem BioAssay.
# DAX1 inh-1: inhibitors of human orphan nuclear receptor DAX1 (NR0B1) | HEK293 Gal4-DAX1 luciferase reporter, luminescence | AID 504766 | inhibition, % at 6.75 µM | P51843 | 340,000 compounds, 0.99% hits;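 active = inhibition above the mean over all tested compounds plus 3 SD, cut at about 4.2% in these data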;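 note: 0% = DAX1-transfected cells with DMSO and 100% = empty-vector control cells with DMSO; inhibition shows as a rise in luminescence from relieved DAX1 repression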
# Target sequence (P51843 207-470 limits assumed): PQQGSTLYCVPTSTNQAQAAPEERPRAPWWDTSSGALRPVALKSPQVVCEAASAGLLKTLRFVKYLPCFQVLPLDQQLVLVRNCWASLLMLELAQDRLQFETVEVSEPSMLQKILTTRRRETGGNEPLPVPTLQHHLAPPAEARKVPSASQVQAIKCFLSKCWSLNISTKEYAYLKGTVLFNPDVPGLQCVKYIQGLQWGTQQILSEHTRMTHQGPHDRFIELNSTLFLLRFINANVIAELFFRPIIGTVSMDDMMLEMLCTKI
# ssDAF12 agonist: activates DAF-12 receptor from parasite S. stercoralis; activation, % at 6.8 µM; 370,000 compounds, 1% hits; AID 652126; HEK293 ssDAF-12/GRIP1 lit1-tk-luc reporter, luminescence; % of 3 µM dafachronic acid response;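 active = activation above the mean over all tested compounds plus 3 SD, cut at about 0.9% in these data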;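 note: 0% = DMSO-only wells and 100% = 3 µM delta7-dafachronic acid wells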
# hgDAF12 agonist: activates the H. glycines DAF-12 receptor ligand-binding domain; HEK293 GAL4-hgDAF12 UAS-luciferase reporter, agonist luminescence; normalized to butyrate control; activation, % at 6.8 µM; 370,000 compounds, 1.8% hits; AID 687014;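 active = activation above a cutoff set at the mean of all screened compounds plus 3 SD, cut at about 10% in these data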;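 note: 0% = DMSO wells and 100% = sodium butyrate wells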
# AHR activator: activators of human aryl hydrocarbon receptor; activation, % at 5 µM; 320,000 compounds, 2.5% hits; AHR-responsive luciferase reporter cells, luminescence; in the data active = activation above about 47%;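 note: 0% = vehicle wells and 100% = reference agonist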
# hcDAF12 agonist: activates DAF-12 receptor from parasite H. contortus; AID 652067; 370,000 compounds, 1.4% hits; activation, % at 6.8 µM; HEK293 hcDAF-12 lit1-tk-luc reporter, luminescence; 0% DMSO, 100% Δ7-dafachronic acid;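 active = activation above the mean of all tested compounds plus 3 SD, cut at about 5.5% in these data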;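 note: 100% = response to 3 µM Δ7-dafachronic acid high control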
# DAX1 inh-2: inhibitors of DAX1 repression of SF-1 activated StAR promoter. HEK293T StAR-luciferase reporter, SF-1/DAX-1 repression relief. AID 652010. inhibition, % at 6.8 µM. 370,000 compounds, 1.1% hits;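 active = inhibition above the mean over all tested compounds plus 3 SD, cut at about 3.6% in these data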;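 note: 0% = DAX-1 cells with DMSO and 100% = cells lacking DAX-1 with DMSO; higher inhibition means more luminescence from relief of DAX-1 repression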
# AHR act cf: human AHR activation, confirmation; shares compounds with AHR activator; human cells, AHR-responsive luciferase reporter, luminescence; activation, % at 9 µM; 2,300 compounds, 87% hits; AID 2845; in the data active = activation above about 49%;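 note: HepG2 hepatoma cells carrying a DRE-driven firefly luciferase reporter; 0% = vehicle wells and 100% = reference agonist wells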
# PXR act counter: PXR activation, counter-screen for AHR activators; shares compounds with AHR activator; cell-based PXR reporter, luciferase luminescence; activation, % at 11.6 µM; 2,300 compounds, 88% hits; AID 434939; in the data active = activation above about 11%;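 note: human hepatoma DPX-2 cells expressing full-length human PXR; 0% = DMSO and 100% = reference agonist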
# * = called active by the depositor; / = no result shown. Most compounds without a hit are left out; they make up all but 5.7% or so of the library.
SMILES,DAX1 inh-1,ssDAF12 agonist,hgDAF12 agonist,AHR activator,hcDAF12 agonist,DAX1 inh-2,AHR act cf,PXR act counter
CCOC(=O)CN1C(=O)N[C@@H](c2cccc(C(F)(F)F)c2)C(C(=O)OC)=C1C,1,-1,0,-1,1,0,/,/
CCCCCN(C(=O)CCC(=O)OCc1cccc(C)c1)c1c(N)n(CCCC)c(=O)[nH]c1=O,-1,0,-3,-2,0,1,/,/
CCCC1CCC2(CC1)CCC2OC(=S)Nc1ccc(Cl)cc1 (stereo unspecified),/,-2,0,/,3,/,/,/
Cc1cccc(C)c1NC(=O)CSc1n[nH]c(=O)n1C1CC1,1,-1,1,2,1,-1,/,/
Cc1[nH]c(C(=O)N/N=C/c2ccc(C(=O)O)cc2)c(C)c1C(=O)N/N=C/c1ccc(C(=O)O)cc1,-1,-1,0,1,-3,-1,/,/
CCn1c(=O)cc(OCC(=O)NC2CC2)c2ccccc21,1,-1,0,97*,1,1,84*,25*
O=S(=O)(Nc1cccc(-c2nc3cccnc3s2)c1)c1ccc2c(c1)OCCO2,1,-1,-1,3,-2,-1,/,/
CCCCNC(=O)c1sc2ncnc(N3CCc4ccccc4C3)c2c1C,0,-2,-3,99*,-1,1,102*,24*
O=c1c2cc(Cl)ccc2nc(-c2ccc([N+](=O)[O-])cc2)n1O,0,-1,1,0,-1,-1,/,/
CC1=C(C(=O)Nc2ccc(Br)cc2)C(c2ccco2)NC(=O)N1 (stereo unspecified),0,-1,1,107*,1,0,35,7
CC1=C(C(=O)Nc2ccccc2)C(c2ccccc2[N+](=O)[O-])NC(=O)N1 (stereo unspecified),0,-1,3,27,2,0,/,/
COC(=O)C1=C(C)N(C)C(=NCc2ccc3c(c2)OCO3)NC1c1cccc(F)c1 (stereo unspecified),/,-1,0,/,1,1,/,/
O=[N+]([O-])c1cccc(C(=Nc2ccccc2Cl)NO)c1,0,-1,-1,85*,1,0,73*,50*
O=c1[nH]cnc2c1sc1nc(C(F)F)cc(-c3ccccc3)c12,0,0,-2,106*,3,0,76*,10*
NC(Cc1ccc(O)cc1)C(=O)NN=Cc1ccccc1Cl (stereo unspecified),/,0,4,/,0,2,/,/
Cc1cc(N/N=C/c2cccc(Br)c2)nc2ccccc12,0,-1,6,100*,3,1,97*,34*
COc1ccc(/C=N/NC(=O)c2cccc(NC(=O)c3ccccc3)c2)c(C(=O)O)c1OC,1,-1,5,113*,3,0,95*,13*
O=C(NC(=S)NCc1ccccc1)c1ccc2c(c1)OCO2,0,-1,6,84*,0,0,61*,19*
O=C(CSc1ccc2ccccc2n1)c1ccc2c(c1)OCO2,2,2.3*,10,103*,5,3,27,24*
O=C1OC(COCC#Cc2ccccc2)CN1c1ccccc1 (stereo unspecified),0,-1,0,/,0,-1,/,/
Fc1cccc2sc(Nc3nnc(-c4ccccc4)o3)nc12,-1,0,6,155*,2,2,120*,22*
COc1ccc(OC)c2sc(NC(=O)C3=COCCO3)nc12,0,-1,3,98*,1,-1,88*,6
OCC1OC(Oc2c[nH]c3ccccc23)C(O)C(O)C1O (stereo unspecified),-1,0,-2,84*,4,-2,26,8
Cc1ccc(-c2nc3cccnc3s2)cc1NS(=O)(=O)c1ccc2c(c1)OCCO2,1,0,3,105*,4,-1,73*,104*
CN(C)c1ccc(Nc2nc(N)c([N+](=O)[O-])c(N3CCOCC3)n2)cc1,-2,-1,-5,82*,-1,-2,68*,39*
